# PubChem BioAssay AID1721 (National Center for Advancing Translational Sciences (NCATS), 2009)
# Hit rate of the full screen: of about 290,000 compounds, about 1,100 (0.38%) were called active. The sample as a whole holds a higher share of actives than the screen did. A number with no mark means an inactive call. The call rests on the fitted dose curve; in most records, active means well fitted inhibition curve with a large enough effect; inconclusive means small, poorly fitted or top-dose-only effect, or another doubt; inactive means no such curve, though single readings can be large or run the other way.
# Target: Pyruvate kinase (Leishmania mexicana) (UniProt Q27686)
# Sequence (Q27686 whole entry, looked up): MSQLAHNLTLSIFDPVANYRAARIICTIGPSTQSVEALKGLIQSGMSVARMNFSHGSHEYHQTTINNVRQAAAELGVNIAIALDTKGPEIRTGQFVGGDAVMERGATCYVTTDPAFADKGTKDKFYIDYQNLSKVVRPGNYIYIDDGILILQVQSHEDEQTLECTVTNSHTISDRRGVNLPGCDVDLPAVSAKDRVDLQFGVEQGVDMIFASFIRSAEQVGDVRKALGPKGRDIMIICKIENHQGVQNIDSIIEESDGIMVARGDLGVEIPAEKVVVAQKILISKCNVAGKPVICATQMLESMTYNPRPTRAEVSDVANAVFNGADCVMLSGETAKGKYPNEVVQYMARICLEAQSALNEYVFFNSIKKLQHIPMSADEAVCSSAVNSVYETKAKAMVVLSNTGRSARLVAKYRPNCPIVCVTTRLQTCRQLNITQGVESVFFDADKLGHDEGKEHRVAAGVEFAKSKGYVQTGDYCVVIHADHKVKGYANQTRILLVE
# Experiment: qHTS Assay for Inhibitors of Leishmania Mexicana Pyruvate Kinase (LmPK)
# Details: purified LmPK, Kinase-Glo ATP luminescence, 1 h; series mostly up to 57.5 µM; activity change, negative = inhibition: at the top concentration
# Source text: NIH Chemical Genomics Center [NCGC] Malcolm Walkinshaw, Hugh Morgan, Linda Gilmore University of Edinburgh, UK MLPCN Grant: 1 R03 MH085697-01 NCGC Assay Overview: Pyruvate kinase (L. Mexicana) (LmPK) enzyme was supplied as a highly purified (>95% pure) sulphate-free preparation from University of Edinburgh, UK and assayed for its ability to generate ATP from ADP using phosphoenolpyruvate (PEP) as a substrate. ATP generation was detected in a coupled reaction by luciferase-mediated luminescence, an ATP-dependent process. […] The enzyme was assayed at an intermediate level of activity to screen for both inhibitors and activators.
# NCGC Assay Protocol Summary: Three uL of enzyme mix (kept on ice) in assay buffer (50 mM Imidazole pH7.2, 50 mM KCl, 7 mM MgCl2, 0.01% Tween 20, 0.05% BSA) containing PEP (0.5 mM final concentration) and LmPK (0.1 nM final concentration) was dispensed into white solid bottom 1,536 well microtiter plates. 23 nL of compound were delivered by a pin tool and 1 uL of ADP mix in assay buffer (r.t; 0.1 mM final ADP concentration) was added. Plates were incubated at room temperature for 1 hour. Two uL of detection mix (Kinase-Glo, Promega; at 4 degree Celsius protected from light) was added and luminescence read by a ViewLux (Perkin Elmer) at 1 second exposure/plate. Data were normalized to the uninhibited and AC100 inhibition (no enzyme). To monitor activation, the first column contained a five-fold concentration of LmPK (0.5 nM).
# On the % scale 0 is the no-effect control and ±100 the full control effect; potency means the concentration at half of the fitted maximal effect.
Structure (SMILES),Potency,"activity change, negative = inhibition [%]"
S=c1[nH]nc(-c2cc(-c3ccccc3)n[nH]2)n1/N=C/c1c2ccccc2cc2ccccc12,–,0.0251
C=CCn1c(C)cc(C2=NNC(=NCC)SC2)c1C,14.1 µM (active),–
COC(=O)c1c(NC(=O)COC(=O)[C@@H](NS(=O)(=O)c2ccccc2)C(C)C)sc2c1CCC2,–,2.43
Clc1ccc(-c2ncc3ccccn23)c(Cl)c1,–,13.2
O=C(CN(CC1CCCO1)C(=O)CNS(=O)(=O)c1ccc(Cl)cc1)NCc1ccccc1 (stereo unspecified),–,-1.92
COc1cccc(/C=C/c2ccc3ccccc3n2)c1OC(C)=O,25.1 µM (active),–
O=C(CN1CCCCCC1)Nc1ccc(Br)cc1[N+](=O)[O-],–,-3.41
COc1ccc(C(=O)/C=C/Nc2ccccn2)cc1,12.6 µM (active),–
Cc1cccc(N2CCN(S(=O)(=O)c3ccc4[nH]c(=O)c(=O)[nH]c4c3)CC2C)c1 (stereo unspecified),–,5.52
COc1ccccc1C(=O)NC(=S)Nc1ccccc1N1CCCCC1,–,-1.2
C[C@H](NC(=O)C1CCN(S(=O)(=O)c2ccccc2)CC1)C(=O)NCc1ccccc1,–,7.11
Cc1cnc(NC(=O)CSc2c(Cl)cccc2Cl)s1,–,0.4
O=C(c1ccc(F)cc1)n1cc(C(=S)N2CCOCC2)c2ccccc21,–,0.959
O=C(Nc1nnc(C2=COCCO2)o1)c1ccc([N+](=O)[O-])s1,–,-1.89
Cc1ccccc1Cn1c(=O)[nH]c2ccccc21,–,1.18
Cc1ccc(NS(=O)(=O)c2c(C)[nH]c(C)c2C(=O)N2CCCCC2)c(C)c1,–,3.83
COc1cc(CO)ccc1OCC(=O)Nc1cccc2ccccc12,–,-10.3
CC1(C(=O)NNC(=S)NCC2CCCO2)CC1(Cl)Cl (stereo unspecified),–,-6.61
COc1cccc(/C=C2\C=C(c3ccc(C)cc3)OC2=O)c1OC(C)=O,–,-2.55

Structure (SMILES),Potency,"activity change, negative = inhibition [%]"
CCn1c(SCC(=O)NC2CC2)nnc1-c1ccccc1OC,–,3.59
N/C(=N\OC(=O)c1ccc([N+](=O)[O-])cc1)c1ccccn1,5.01 µM (active),–
CN(C)C(=O)Cn1c(=O)n(S(=O)(=O)c2ccccc2)c2ccccc21,–,1.22
Cc1ccc(-c2nc3ccccc3[nH]2)cc1NC(=O)c1sc2ccccc2c1Cl,–,2.87
COc1ccc(C(=O)C[n+]2ccc(N)c(C)c2C)cc1,7.94 µM (active),–
Cc1occc1C(=O)Nc1cccc(Cn2cccn2)c1,–,-22.2
Cc1ccc(CN2CCN(c3ncccn3)CC2)c(C)c1,–,-4.47
O=c1c2ccccc2nc(-c2ccco2)n1-c1ccc(Br)cn1,–,-1.19
Cc1ccc(N(C(=O)C(F)(F)F)C(C(=O)NC2CCCCC2)c2ccncc2)cc1C (stereo unspecified),–,-2.72
COc1ccc(CCNCc2c(-c3ccccc3)n(C)c3ccccc23)cc1,–,-1.5
O=C(COc1ccc(S(=O)(=O)Nc2cccc(C(F)(F)F)c2)cc1)N1CCOCC1,–,-2.94
CC1CCC(NC(=O)CN(C)S(=O)(=O)c2ccc3c(c2)c(=O)n(C)c(=O)n3C)CC1 (stereo unspecified),–,-2.21
COc1ccc(C(=O)C[n+]2ccc(C)cc2)cc1,–,-0.711
O=C(c1cc(-c2ccc(O)cc2)on1)N1CCOCC1,–,-7.59
COc1cc(OC)cc(C(=O)OCC(=O)Nc2ccc(F)cc2F)c1,–,3.32
Cc1cccc(N=C2NN=C(c3c[nH]c4ccccc34)CS2)c1,–,0.353
CC1(C(=O)O)CCC(C(=O)Nc2ccc(Cl)c(Cl)c2)C1(C)C (stereo unspecified),–,-1.16
O=C(Nc1nnc(C2CC2)s1)c1ccccn1,25.1 µM (active),–
Cc1ccc(C(=O)O/N=C(\N)c2ccccn2)cc1Cl,–,-8.52

Structure (SMILES),Potency,"activity change, negative = inhibition [%]"
N/C(=N\OC(=O)c1cc(-c2ccccc2)nc2ccccc12)c1ccncc1,–,0.803
O=C(CN1C(=O)c2ccccc2C1=O)NCc1ccc(C(=O)O)cc1,–,-1.42
CC(=O)N(C1=C(Cl)C(=O)c2ccccc2C1=O)c1ccc(C(=O)O)cc1,4.47 µM (active),–
COc1ccc2oc(=O)c(C(=O)N3CCCC3)cc2c1,–,0.323
COc1cc(SC)ccc1C(=O)NCCOc1ccccc1Cl,–,0.758
O=C1CSC(=S)N1/N=C/c1ccc(O)c([N+](=O)[O-])c1,25.1 µM (active),–
COc1ccc(NC(=O)C(CC(C)C)NC(=O)C2CCC(C)CC2)cc1 (stereo unspecified),–,-0.13
CC(=O)Nc1ccc(NC(=O)c2ccc3c(c2)C(=O)N(c2ccccc2C)C3=O)cc1,–,-0.612
O=C(Nc1nnc(C2CC2)s1)c1cc(Cl)sc1Cl,–,-4.39
Cc1ccc(-c2nc3ccccc3[nH]2)cc1N,15.8 µM (active),–
S=c1[nH]nc(-c2cc(-c3ccsc3)n[nH]2)n1-c1ccccc1,10 µM (active),–
Cn1c(-c2ccco2)nc2cc3ccccc3cc21,12.6 µM (active),–
COc1ccc2cc(S(=O)(=O)Nc3ccccn3)ccc2c1,–,4.52
COc1ccccc1C(=O)Nc1ccc(NC(=O)c2ccco2)c(C)c1,15.8 µM (active),–
COc1cc(SC)ccc1C(=O)Nc1cc(C)ccn1,–,-8.85
CCOc1cccc(/C=C/c2ccc3ccccc3n2)c1OC(C)=O,–,-23
CCCn1c(C(C)Nc2nc(-c3ccc(C)cc3)cs2)nc2cc(Cl)c(N3CCCCC3)cc21 (stereo unspecified),–,-7.73
CSCCC(NS(=O)(=O)c1ccccc1F)C(=O)N1CC=C(c2ccccc2)CC1 (stereo unspecified),–,-4.3
